# Results: PubChem BioAssay AID1159580 (chemical genetic matrix, 2015)
# The whole screen tested about 5,500 compounds, of which about 2,000 (36%) were called active. About 18% were inconclusive and are not listed. The list shows a part of the results. Values without a mark were called inactive. Cut-off read from the data, not from the text of the source: active = normalized growth mostly below about 0.91 (no sharp cut-off); inconclusive = no clear call, values can overlap the other calls; inactive = mostly above about 0.92.
# Experiment: chemical genetic growth profiling, strain panel (AID 1159580);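 note: tested at 20 µM; growth read once vehicle control cultures reached saturation at 30 °C; 1 = growth at the plate median or of vehicle wells; lower values mean less growth of the strain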
# Details: growth OD
# [1] = S. cerevisiae deletion strains, locus YAL013W, strain DEP1, hits give low values
# [2] = S. cerevisiae deletion strains, locus YBR021W, strain FUR4, hits give low values
# [3] = S. cerevisiae deletion strains, locus YBR229C, strain ROT2, hits give low values
# [4] = S. cerevisiae deletion strains, locus YCL029C, strain bik1, hits give low values
# [5] = S. cerevisiae deletion strains, locus YDL035C, strain GPR1, hits give low values
# [6] = S. cerevisiae deletion strains, locus YDL074C, strain BRE1, hits give low values
# [7] = S. cerevisiae deletion strains, locus YDL101C, strain DUN1, hits give low values
# [8] = S. cerevisiae deletion strains, locus YDL185W, strain tfp1, hits give low values
# [9] = S. cerevisiae deletion strains, locus YDL192W, strain arf1, hits give low values
# [10] = S. cerevisiae deletion strains, locus YDR101C, strain arx1, hits give low values
# [11] = S. cerevisiae deletion strains, locus YDR162C, strain NBP2, hits give low values
# [12] = S. cerevisiae deletion strains, locus YDR318W, strain mcm21, hits give low values
# [13] = S. cerevisiae deletion strains, locus YDR388W, hits give low values
# [14] = S. cerevisiae deletion strains, locus YDR502C, strain sam2, hits give low values
# [15] = S. cerevisiae deletion strains, locus YEL061C, strain CIN8, hits give low values
# [16] = S. cerevisiae deletion strains, locus YER110C, hits give low values
# [17] = S. cerevisiae deletion strains, locus YER155C, strain BEM2, hits give low values
# [18] = S. cerevisiae deletion strains, locus YER167W, strain BCK2, hits give low values
# [19] = S. cerevisiae deletion strains, locus YGL078C, strain dbp3, hits give low values
# [20] = S. cerevisiae deletion strains, locus YGL086W, strain mad1, hits give low values
# [21] = S. cerevisiae deletion strains, locus YGL248W, strain PDE1, hits give low values
# [22] = S. cerevisiae deletion strains, locus YGR135W, strain pre9, hits give low values
# [23] = S. cerevisiae deletion strains, locus YGR252W, strain gcn5, hits give low values
# [24] = S. cerevisiae deletion strains, locus YHR030C, strain SLT2, hits give low values
# [25] = S. cerevisiae deletion strains, locus YHR079C, strain IRE1 (second series), hits give low values
# [26] = S. cerevisiae deletion strains, locus YHR094C, strain hxt1, hits give low values
# [27] = S. cerevisiae deletion strains, locus YHR129C, strain ARP1, hits give low values
# [28] = S. cerevisiae deletion strains, locus YHR200W, strain rpn10, hits give low values
# [29] = S. cerevisiae deletion strains, locus YIL066C, strain RNR3, hits give low values
# [30] = S. cerevisiae deletion strains, locus YIL073C, strain SPO22, hits give low values
# [31] = S. cerevisiae deletion strains, locus YIL125W, strain kgd1, hits give low values
# [32] = S. cerevisiae deletion strains, locus YIR030C, strain dcg1, hits give low values
# [33] = S. cerevisiae deletion strains, locus YJL095W, strain BCK1, hits give low values
# [34] = S. cerevisiae deletion strains, locus YJL134W, strain LCB3, hits give low values
# [35] = S. cerevisiae deletion strains, locus YJL168C, strain set2, hits give low values
# [36] = S. cerevisiae deletion strains, locus YJL187C, strain SWE1 (second series), hits give low values
# [37] = S. cerevisiae deletion strains, locus YJR043C, strain POL32, hits give low values
# [38] = S. cerevisiae deletion strains, locus YKL068W, hits give low values
# [39] = S. cerevisiae deletion strains, locus YKR001C, strain vps1, hits give low values
# [40] = S. cerevisiae deletion strains, locus YLR039C, strain RIC1, hits give low values
# [41] = S. cerevisiae deletion strains, locus YLR058C, strain SHM2, hits give low values
# [42] = S. cerevisiae deletion strains, locus YLR102C, strain apc9, hits give low values
# [43] = S. cerevisiae deletion strains, locus YLR262C, strain YPT6, hits give low values
# [44] = S. cerevisiae deletion strains, locus YLR268W, strain sec22, hits give low values
# [45] = S. cerevisiae deletion strains, locus YLR330W, strain CHS5, hits give low values
# [46] = S. cerevisiae deletion strains, locus YLR342W, strain FKS1 (second series), hits give low values
# [47] = S. cerevisiae deletion strains, locus YLR371W, strain rom2, hits give low values
# [48] = S. cerevisiae deletion strains, locus YLR418C, strain cdc73, hits give low values
# [49] = S. cerevisiae deletion strains, locus YML016C, strain PPZ1, hits give low values
# [50] = S. cerevisiae deletion strains, locus YML032C, strain rad52, hits give low values
# [51] = S. cerevisiae deletion strains, locus YML124C, strain tub3, hits give low values
# [52] = S. cerevisiae deletion strains, locus YMR078C, strain ctf18, hits give low values
# [53] = S. cerevisiae deletion strains, locus YMR223W, strain ubp8, hits give low values
# [54] = S. cerevisiae deletion strains, locus YMR307W, strain GAS1, hits give low values
# [55] = S. cerevisiae deletion strains, locus YNL067W, strain RPL9B, hits give low values
# [56] = S. cerevisiae deletion strains, locus YNL153C, strain GIM3, hits give low values
# [57] = S. cerevisiae deletion strains, locus YNL233W, strain BNI4, hits give low values
# [58] = S. cerevisiae deletion strains, locus YNL250W, strain rad50, hits give low values
# [59] = S. cerevisiae deletion strains, locus YNL271C, strain bni1, hits give low values
# [60] = S. cerevisiae deletion strains, locus YNL298W, strain CLA4, hits give low values
# [61] = S. cerevisiae deletion strains, locus YNL307C, strain MCK1, hits give low values
# [62] = S. cerevisiae deletion strains, locus YNL322C, strain KRE1, hits give low values
# [63] = S. cerevisiae deletion strains, locus YNR052C, strain pop2, hits give low values
# [64] = S. cerevisiae deletion strains, locus YOL012C, strain htz1
# [65] = S. cerevisiae deletion strains, locus YOL147C, strain pex11, hits give low values
# [66] = S. cerevisiae deletion strains, locus YOR061W, strain CKA2, hits give low values
# [67] = S. cerevisiae deletion strains, locus YOR069W, strain VPS5, hits give low values
# [68] = S. cerevisiae deletion strains, locus YOR136W, strain idh2, hits give low values
# [69] = S. cerevisiae deletion strains, locus YOR144C, strain elg1, hits give low values
# [70] = S. cerevisiae deletion strains, locus YOR184W, strain ser1, hits give low values
# [71] = S. cerevisiae deletion strains, locus YOR316C, strain cot1, hits give low values
# [72] = S. cerevisiae deletion strains, locus YPR119W, strain clb2, hits give low values
# [73] = S. cerevisiae deletion strains, locus YPR141C, strain kar3, hits give low values
# [74] = S. cerevisiae deletion strains, locus YPR163C, strain tif3, hits give low values
# [75] = S. cerevisiae deletion strains, locus YPR167C, strain met16, hits give low values
# [76] = S. cerevisiae deletion strains, strain wtn01, hits give low values
structure (smiles),measurement,setting,value
CC(=O)OCC1(C)CCC2(C)CCC3(C)C4=CCc5c(cc(OC(C)=O)c(OC(C)=O)c5C)C4(C)CCC3(C)C2C1 (stereo not given),normalized growth,[1],1.01
same,normalized growth,[2],0.994
same,normalized growth,[3],1.02
same,normalized growth,[4],1.01
same,normalized growth,[5],1.02
same,normalized growth,[6],1.04
same,normalized growth,[7],1.02
same,normalized growth,[8],1.01
same,normalized growth,[9],1.01
same,normalized growth,[10],0.974
same,normalized growth,[11],1.04
same,normalized growth,[12],1.01
same,normalized growth,[13],0.997
same,normalized growth,[14],0.984
same,normalized growth,[15],1.01
same,normalized growth,[16],0.999
same,normalized growth,[17],1.01
same,normalized growth,[18],1
same,normalized growth,[19],1
same,normalized growth,[20],0.998
same,normalized growth,[21],1.04
same,normalized growth,[22],1
same,normalized growth,[23],0.992
same,normalized growth,[24],1.02
same,normalized growth,[25],1
same,normalized growth,[26],1.02
same,normalized growth,[27],1.02
same,normalized growth,[28],1.01
same,normalized growth,[29],1.02
same,normalized growth,[30],1.02
same,normalized growth,[31],1
same,normalized growth,[32],1
same,normalized growth,[33],1.04
same,normalized growth,[34],1.01
same,normalized growth,[35],1.01
same,normalized growth,[36],1.02
same,normalized growth,[37],1.02
same,normalized growth,[38],1.01
same,normalized growth,[39],0.997
same,normalized growth,[40],1.03
same,normalized growth,[41],1.02
same,normalized growth,[42],1
same,normalized growth,[43],1.07
same,normalized growth,[44],1
same,normalized growth,[45],1.01
same,normalized growth,[46],1.01
same,normalized growth,[47],1.01
same,normalized growth,[48],1.07
same,normalized growth,[49],1.02
same,normalized growth,[50],1
same,normalized growth,[51],0.997
same,normalized growth,[52],1.01
same,normalized growth,[53],1.01
same,normalized growth,[54],1.07
same,normalized growth,[55],1.03
same,normalized growth,"S. cerevisiae deletion strains, locus YNL128W, strain TEP1, hits give low values",1.01
same,normalized growth,[56],1.02
same,normalized growth,[57],1.03
same,normalized growth,[58],1
same,normalized growth,[59],0.999
same,normalized growth,[60],1
same,normalized growth,[61],1
same,normalized growth,[62],1.02
same,normalized growth,[63],1.01
same,normalized growth,[64],1.15
same,normalized growth,[65],0.993
same,normalized growth,[66],1.02
same,normalized growth,[67],1.01
same,normalized growth,[68],0.998
same,normalized growth,[69],0.994
same,normalized growth,[70],1.04
same,normalized growth,[71],1
same,normalized growth,[72],1
same,normalized growth,[73],1.01
same,normalized growth,[74],1.02
same,normalized growth,[75],1
same,normalized growth,[76],1.03
same,normalized growth,"S. cerevisiae strains, strain wild type, hits give low values",0.992
COC(=O)[C@]1(C)CC[C@]2(C)CC[C@]3(C)C4=CCc5c(cc(O)c(O)c5C)[C@]4(C)CC[C@@]3(C)C2C1 (stereo not given in full),normalized growth,[1],0.992
same,normalized growth,[2],0.985
same,normalized growth,[3],0.989
same,normalized growth,[4],0.98
same,normalized growth,[5],0.968
same,normalized growth,[6],0.915
same,normalized growth,[7],0.975
same,normalized growth,"S. cerevisiae deletion strains, locus YDL134C, strain PPH21, hits give low values",1.01
same,normalized growth,[8],0.984
same,normalized growth,[9],0.968
same,normalized growth,[10],0.947
same,normalized growth,[11],0.992
same,normalized growth,[12],0.994
same,normalized growth,[13],0.983
same,normalized growth,[14],0.961
same,normalized growth,[15],0.991
same,normalized growth,[16],0.978
same,normalized growth,[17],0.992
same,normalized growth,[18],0.992
same,normalized growth,[19],0.981
same,normalized growth,[20],0.94
same,normalized growth,[21],0.985
same,normalized growth,"S. cerevisiae deletion strains, locus YGR078C, strain PAC10, hits give low values",0.971
same,normalized growth,[22],0.99
same,normalized growth,[23],1.09
same,normalized growth,[24],0.994
same,normalized growth,[25],0.982
same,normalized growth,[26],0.978
same,normalized growth,[27],0.962
same,normalized growth,[28],0.986
same,normalized growth,[29],0.969
same,normalized growth,[30],0.983
same,normalized growth,[31],0.975
same,normalized growth,[32],0.982
same,normalized growth,[33],0.958
same,normalized growth,[34],0.991
same,normalized growth,[35],0.978
same,normalized growth,[36],0.961
same,normalized growth,[37],0.989
same,normalized growth,"S. cerevisiae deletion strains, locus YKL009W, strain mrt4, hits give low values",1.03
same,normalized growth,[38],0.977
same,normalized growth,"S. cerevisiae deletion strains, locus YKL085W, strain MDH1 (second series), hits give low values",0.977
same,normalized growth,"S. cerevisiae deletion strains, locus YKL085W, strain MDH1, hits give low values",0.977
same,normalized growth,[39],0.937
same,normalized growth,[40],0.945
same,normalized growth,[41],0.983
same,normalized growth,[42],0.984
same,normalized growth,[43],0.938
same,normalized growth,[44],0.939
same,normalized growth,[45],0.988
same,normalized growth,[46],0.953
same,normalized growth,[47],0.955
same,normalized growth,[48],0.802 (active)
same,normalized growth,[49],0.982
same,normalized growth,[50],1.01
same,normalized growth,[51],0.98
same,normalized growth,[52],0.958
same,normalized growth,[53],0.984
same,normalized growth,"S. cerevisiae deletion strains, locus YMR263W, strain SAP30, hits give low values",0.998
same,normalized growth,[54],0.954
same,normalized growth,[55],0.998
same,normalized growth,[56],0.973
same,normalized growth,[57],0.951
same,normalized growth,[58],0.977
same,normalized growth,[59],0.979
same,normalized growth,[60],1.01
same,normalized growth,[61],0.962
same,normalized growth,[62],0.993
same,normalized growth,[63],0.985
same,normalized growth,[64],1.1
same,normalized growth,[65],0.998
same,normalized growth,[66],0.981
same,normalized growth,[67],0.984
same,normalized growth,[68],0.966
same,normalized growth,[69],0.973
same,normalized growth,[70],0.902
same,normalized growth,[71],0.983
same,normalized growth,[72],0.971
same,normalized growth,[73],0.968
same,normalized growth,[74],0.968
same,normalized growth,[75],0.976
same,normalized growth,[76],0.929
